High-throughput results as filed in PubChem.
NOMO-1 viab = NOMO-1 AML cell viability reduction, primary screen, STK33 inhibitor project, CellTiter-Glo luminescence | NOMO-1 AML viability, 72 h | inhibition, % (test concentration not listed) | 37,000 tested, 7.5% active | AID 2330, 2010; in the data active = inhibition above about 80%
STK33 inh = STK33 kinase inhibitors, primary screen, biochemical, luminescence, ADP-Glo, MBP substrate; inhibition, % at 12.5 µM; 27,000 tested, 0.44% active; Serine/threonine-protein kinase 33 (Homo sapiens), Q9BYT3; in the data active = inhibition above about 20%
Target sequence (Q9BYT3 whole entry, looked up): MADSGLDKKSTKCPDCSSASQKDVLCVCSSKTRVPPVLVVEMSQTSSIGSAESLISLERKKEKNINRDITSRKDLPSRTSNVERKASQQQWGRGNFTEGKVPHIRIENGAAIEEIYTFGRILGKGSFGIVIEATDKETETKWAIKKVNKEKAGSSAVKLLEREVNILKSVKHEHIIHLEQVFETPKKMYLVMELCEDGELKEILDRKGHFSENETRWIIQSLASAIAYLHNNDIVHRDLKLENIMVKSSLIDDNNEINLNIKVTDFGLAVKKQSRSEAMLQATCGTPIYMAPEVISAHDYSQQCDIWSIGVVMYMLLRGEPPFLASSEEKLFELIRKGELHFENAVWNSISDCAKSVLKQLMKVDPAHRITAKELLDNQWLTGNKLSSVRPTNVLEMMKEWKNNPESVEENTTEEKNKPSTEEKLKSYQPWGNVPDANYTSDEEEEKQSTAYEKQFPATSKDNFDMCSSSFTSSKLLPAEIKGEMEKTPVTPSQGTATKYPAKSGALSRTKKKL
PD-1 reverse act = activators reversing PD-1 mediated T-cell inhibition, primary screen, luminescence, primary human CD4 T cells, PD-L1 beads | 29,000 tested, under 10 active | activation, % (test concentration not listed) | CellTiter-Glo 96 h | AID 2316, 2010; call rule not given here;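 note: 0% = median vehicle wells and 100% = positive control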
An asterisk follows results filed as active; ? = inconclusive; . = no result given; ! = not confirmed by another sample. The entries come from a sample that favours hits as a whole.

SMILES | NOMO-1 viab | STK33 inh | PD-1 reverse act
COc1ccc(S(=O)(=O)Nc2ccc3c(c2)C(=O)N([C@H](C)CO)C[C@H](C)[C@@H](CN(C)Cc2ccc(C(F)(F)F)cc2)OCCCC[C@@H](C)O3)cc1 | ? | -2 | .
C[C@H]1CN([C@@H](C)CO)C(=O)c2cccc(NC(=O)C3CC3)c2O[C@H]1CN(C)Cc1ccc2c(c1)OCO2 | 7 | . | 2
O=C(COc1ccc(Br)cc1)Nc1cccc(-c2nc3ncccc3o2)c1 | 15 | 9 | -1
O=C(CCSc1nc(-c2ccco2)cc(C(F)(F)F)n1)Nc1cccnc1 | 22 | -1 | 0
CCN(CC)C(=S)SC1=CCS(=O)(=O)C1 | 24 | . | 1
C[C@H](CO)N1C[C@H](C)[C@@H](CN(C)Cc2ccc(Oc3ccccc3)cc2)Oc2c(NC(=O)Nc3ccc(C(F)(F)F)cc3)cccc2C1=O | 97* | . | .
COc1ccc(S(=O)(=O)Nc2cccc3c2O[C@@H](CN(C)Cc2ccc(C(=O)Nc4ccccc4N)cc2)[C@@H](C)CN([C@H](C)CO)C3=O)cc1 | 110* | . | 2
COc1ccc(NC(=O)Nc2cccc3c2O[C@@H](CN(C)Cc2ccc(-c4ccccc4)cc2)[C@H](C)CN([C@@H](C)CO)C3=O)cc1 | 18 | . | .
COc1cccc(C(=O)/C=c2\[nH]c(=O)/c(=C\c3cccs3)s2)c1 | 104* | 5 | -5
C[C@H](CO)N1C[C@H](C)[C@H](CN(C)C(=O)Nc2cccc3ccccc23)Oc2ccc(NC(=O)CCCCCC(=O)Nc3ccccc3N)cc2CC1=O | 38 | . | -1
C[C@H]1CN([C@@H](C)CO)C(=O)c2cc(NC(=O)Nc3cccc4ccccc34)ccc2O[C@@H]1CN(C)Cc1ccncc1 | 7 | -6 | -2
C=C1C(=O)O[C@@H]2/C=C(\CO)CCC/C(C)=C/[C@H](O)C12 (stereo not given in full) | 116* | -3 | -5
C[C@@H]1CN([C@H](C)CO)C(=O)c2cccc(NC(=O)C3CCOCC3)c2O[C@@H]1CN(C)C(=O)Nc1ccc2c(c1)OCO2 | -12 | . | .
CCC(C)C(=O)OCC1(c2ccc(C)cc2OC(=O)C(C)C)CO1 (stereo not given) | 118* | -5 | -9
C[C@@H]1CN([C@H](C)CO)C(=O)c2cc(NC(=O)Cc3ccccc3)ccc2O[C@@H]1CN(C)S(=O)(=O)c1ccc(F)cc1 | -8 | . | 1
C[C@@H]1CN([C@@H](C)CO)C(=O)c2cccc(NS(=O)(=O)c3ccccc3)c2O[C@H]1CN(C)CC1CC1 | -1 | . | .
COc1cc(/C=C\C(=O)O)cc(OC)c1OC | . | -2 | .
O=C(Nc1ccccc1)Nc1ccc2nnsc2c1 | 83* | . | 1
CC(C)CC(C(=O)c1ccccc1)c1ccccc1 (stereo not given) | 49 | . | 0
Cc1ccc(S(=O)(=O)Nc2ccc3c(c2)C(=O)N([C@H](C)CO)C[C@H](C)[C@@H](CN(C)CC2CC2)OCCCC[C@@H](C)O3)cc1 | 24 | -6 | .
CC1=C(C(=O)OCCc2ccccc2)C(c2ccc(N(C)C)cc2)NC(=S)N1 (stereo not given) | 11 | . | -5
COc1ccc(/C=C/c2cc(O)cc(O[C@@H]3O[C@H](CO)[C@@H](O)[C@H](O)[C@H]3O)c2)cc1O | 41 | 1 | 6
CN(C(=O)COc1cc(C(F)(F)F)n(C)n1)c1ccccc1 | -5 | . | 0
C[C@@H]1CCCCO[C@@H](CN(C)Cc2ccc(Cl)c(Cl)c2)[C@@H](C)CN([C@H](C)CO)C(=O)c2cc(NC(=O)NC3CCCCC3)ccc2O1 | 112* | 4 | -1
C[C@H](CO)N1C[C@H](C)[C@H](CN(C)Cc2ccc(-c3ccccc3)cc2)Oc2c(NC(=O)Nc3ccc(F)cc3)cccc2C1=O | 70 | . | .
SMILES | NOMO-1 viab | STK33 inh | PD-1 reverse act
COc1ccc(OC)c(NS(=O)(=O)c2cc(OC)ccc2OC)c1 | 16 | 0 | -1
Cc1ccc(S(=O)(=O)Nc2ccc3c(c2)C(=O)N([C@H](C)CO)C[C@H](C)[C@H](CN(C)C(=O)Nc2ccc(C(F)(F)F)cc2)O3)cc1 | 40 | 0 | -2
C[C@@H]1CN([C@H](C)CO)C(=O)Cc2cc(NS(=O)(=O)c3ccc(F)cc3)ccc2O[C@H]1CN(C)Cc1ccc(C(=O)O)cc1 | -1 | -2 | 3
CSc1nnc(Cc2ccccc2)c(=O)[nH]1 | 32 | . | 1
CC(C(=O)Oc1cccc2cccnc12)N1C(=O)c2ccccc2C1=O (stereo not given) | 127* | -2 | -16
C[C@@H]1CN([C@H](C)CO)C(=O)c2cc(NC(=O)NC3CCCCC3)ccc2O[C@@H]1CN(C)Cc1ccc2c(c1)OCO2 | -12 | . | 2
CC1=C(C(=O)Nc2ccccc2C)C(c2ccccc2OCc2ccccc2)n2ncnc2N1 (stereo not given) | -24 | 1 | 0
Cc1ccc(-c2csc3nnc(SCC(=O)c4ccc(Cl)c(Cl)c4)n23)cc1 | 103* | 1 | -6
C[C@H]1CN([C@@H](C)CO)C(=O)c2cc(NS(=O)(=O)c3ccccc3)ccc2O[C@H]1CN(C)C(=O)NC1CCCCC1 | -8 | 4 | -1
C[C@H](CO)N1C[C@H](C)[C@@H](CN(C)Cc2ccc(Cl)c(Cl)c2)Oc2c(NC(=O)c3cnccn3)cccc2C1=O | 51 | . | .
C=C1C(=O)O[C@@H]2/C=C(/CO)CC/C=C(/C)C[C@H](OC(=O)C(C)CO)[C@@H]12 (stereo not given in full) | 118* | 2 | -2
CC1CCc2c(sc(NC(=O)c3cc4n(n3)C(C(F)(F)F)CC(c3ccco3)N4)c2C(N)=O)C1 (stereo not given) | . | 6 | .
COc1cc(C(=O)Nc2cccc(-c3nc4ncccc4o3)c2)cc(OC)c1OC | 34 | 30* | .
C[C@H]1CN([C@@H](C)CO)C(=O)c2cc(NC(=O)CCN3CCOCC3)ccc2O[C@@H]1CN(C)Cc1ccc(C(=O)O)cc1 | -7 | 1 | 2
CNC[C@@H]1Oc2ncc(-c3cccc(F)c3)cc2C(=O)N([C@H](C)CO)C[C@@H]1C | . | -2 | .
C=CCn1c(-c2cccs2)nc(-c2ccccc2)c1-c1ccccc1 | 121* | 1 | -5
COc1ccc(NC(=O)Nc2cccc3c2O[C@H](CN(C)Cc2ccc(Cl)c(Cl)c2)[C@@H](C)CN([C@H](C)CO)C3=O)cc1 | 103* | . | -6
C[C@@H]1CN([C@H](C)CO)C(=O)Cc2cc(NS(=O)(=O)c3ccccc3)ccc2O[C@H]1CN(C)CC1CCCCC1 | 62 | 2 | -1
N#Cc1ccc(-c2ccc(OC(=O)CS(=O)c3ccc(C(F)(F)F)cc3[N+](=O)[O-])cc2)cc1 (stereo not given) | 129* | 1 | -11
C[C@H]1CN([C@@H](C)CO)C(=O)c2cc(NC(=O)Nc3cccc4ccccc34)ccc2O[C@H]1CN(C)Cc1ccncc1 | 108* | . | -3
CCOc1ccc(NC(=O)CSc2nnc(-c3cc(Cl)ccc3O)n2C)cc1 | -10 | -5 | 1
CC1=CC(C)(C)N(C(C)C)C(=O)N1c1ccc(C)cc1 | -2 | . | -1
CNS(=O)(=O)c1ccc(C(F)(F)F)cc1S(=O)c1ccccc1C(=O)O (stereo not given) | -5 | . | 1
C[C@H]1CN([C@@H](C)CO)C(=O)c2cc(NS(=O)(=O)c3ccc(F)cc3)ccc2O[C@@H]1CN(C)Cc1ccc(Oc2ccccc2)cc1 | 117* | . | -2
Cc1coc(C)c1C(=O)CC1(O)C(=O)N(Cc2ccc(Cl)cc2)c2ccccc21 (stereo not given) | 70 | 7 | -2
